# A selection: hits, their analogues and other compounds. The true share with any hit is near 6%.
# D1 ag = human D1 receptor agonism. AID 504660. HEK293 T-REx D1 cells, calcium flux, agonist mode. P21728. 360,000 tested, 1% active. activation, % at 2 µM; in the data active = activation above about 30%; also: 0% is about no effect
# Target sequence (P21728 whole entry, looked up): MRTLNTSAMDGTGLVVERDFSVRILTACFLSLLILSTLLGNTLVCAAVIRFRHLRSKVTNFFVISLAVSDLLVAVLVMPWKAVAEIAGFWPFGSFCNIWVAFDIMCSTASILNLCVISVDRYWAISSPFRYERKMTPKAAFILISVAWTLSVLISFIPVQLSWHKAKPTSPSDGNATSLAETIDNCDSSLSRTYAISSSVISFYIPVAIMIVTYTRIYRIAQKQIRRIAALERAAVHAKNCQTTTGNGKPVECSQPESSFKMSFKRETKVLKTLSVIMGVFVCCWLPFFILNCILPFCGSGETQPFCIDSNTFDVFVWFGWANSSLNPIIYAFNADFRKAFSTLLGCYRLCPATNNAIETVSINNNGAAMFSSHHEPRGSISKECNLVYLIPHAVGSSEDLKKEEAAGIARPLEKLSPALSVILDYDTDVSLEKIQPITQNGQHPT
#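 Tetracycline-induced HEK293 TREx D1 cells, force-coupled to calcium signalling, were dye-loaded with a no-wash calcium kit. Compound was pin-added after a 10 s baseline. Fluorescence was read kinetically at 1 cycle/s for 180 s, with calcium rises flagged as agonism.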
# D1 antag = human D1 dopamine receptor antagonism; P21728; HEK293 TREx D1 cells, calcium flux, dopamine EC80; active compounds read low; activity change, negative = inhibition, % at 10 µM; 360,000 tested, 3.2% active; AID 504652; in the data active = activity change below about -30%; also: % is scaled to controls: 0 for no effect and ±100 for the full control effect
#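 Using tetracycline-induced force-coupled D1 Hek293 cells and a calcium dye, signals were followed for 180 s after compound, then for 180 s after EC80 dopamine, to detect inhibitors.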
# D1 PAM = human D1 dopamine receptor positive modulation | 360,000 tested, 0.036% active | HEK293 TREx D1 cells, calcium flux, dopamine EC20 potentiation | AID 504651 | potentiation, % at 10 µM; in the data active = potentiation above about 30%; also: 0% is about no effect
# D3 ag = activates the human D3 dopamine receptor. 410,000 tested, 0.58% active. D3R DiscoveRx beta-arrestin cells, luminescence, 90 min. P35462. max activation, %; in the data active = max activation above about 30%; also: 0% is about no effect
#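 Agonist-mode cell screen: cells plated at 1500/well and incubated overnight at 37 °C, then exposed to library compounds for 90 min at 37 °C. Detection reagent was added for 30–60 min at room temperature, and luminescence was read.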
# D3 antag = blocks the human D3 dopamine receptor. P35462. D3R cells, DiscoveRx beta-arrestin luminescence, antagonist mode; active compounds read low. max response, negative = inhibition, %. 360,000 tested, 2.5% active. AID 652054; in the data active = max response below about -50%; inconclusive = no clear call, values can overlap the other calls; also: % is scaled to controls: 0 for no effect and ±100 for the full control effect
#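 Cells plated overnight at 1500 cells/well, then exposed to library compounds with dopamine controls for 90 minutes at 37 degrees C. DiscoveRx reagent added for 30–60 minutes at room temperature; luminescence read, quantitative HTS format.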
# BCR signal inh = chronic active BCR signaling inhibition; ABC-DLBCL IkBa-CBG/CBR reporter, luminescence ratio, 4 h; Potency, µM (series often up to 46.1 µM), inactives show at the highest dose activity change, negative = inhibition, hits mostly inhibitors; 340,000 tested, 0.05% active; active = well fitted inhibition curve with a large enough effect in the signal ratio, with a control signal flat, not every such curve was filed as active; inconclusive = small, poorly fitted or top-dose-only effect, or effect the other way, or a change in a side signal; the % refers to the signal ratio;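 also: potency is read from the fitted curve at half-maximal effect; plate controls were basal doxycycline-induced cells for no effect and cells given 10 µM MG132 for full effect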
#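 TMD8 ABC-DLBCL cells carrying doxycycline-inducible green luciferase fused to IkappaBalpha plus unfused red luciferase were exposed to compounds (up to 46 uM) for 4 hrs at 37C. Activity came from the overlap-corrected green/red luminescence ratio.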
# Active calls of the source: *; ? = inconclusive; / = no result given.
SMILES,D1 ag,D1 antag,D1 PAM,D3 ag,D3 antag,BCR signal inh
Cc1[nH]n(-c2ccccc2)c(=O)c1C(c1ccc(O)c([N+](=O)[O-])c1)c1c(C)[nH]n(-c2ccccc2)c1=O,/,/,/,-8.9,-90.7*,/
COc1ccc(NC(=O)C(CC(C)C)NC(=O)C2CCCCC2)cc1 (centres undefined),1.7,4.2,-0.3,0.4,/,/
COc1cc(-c2noc(-c3ccc(NC4CCCC4)c([N+](=O)[O-])c3)n2)cc(OC)c1OC,9.5,-30.3*,1.1,4.3,/,/
CC(=O)c1ccc(N2CCN(C(=O)c3cc(-c4ccncc4)nc4ccc(Cl)cc34)CC2)cc1,4.1,6.9,3.0,34.3*,0.7,2.4%
COc1cc(Cl)ccc1OC1(C)CCN(Cc2cccc(OC)c2OC)C1 (centres undefined),/,/,/,-11.3,-61.4*,/
CC(C)c1ccc2c(c1)C(N1CCNCC1)Cc1ccc(F)cc1S2 (centres undefined),/,/,/,-10.1,-62.9*,/
Cc1ccccc1NC1=C(Cl)C(=O)OC1OC(=O)c1ccccc1C (centres undefined),0.8,-21.9,-1.3,-6.4,-12.5,?
COc1nccnc1NS(=O)(=O)c1ccc(NC(=S)NC(=O)/C=C/c2ccccc2)cc1,0.4,3.3,-8.4,-9.8,-62.5*,3.4%
CC(=O)OCc1ccccc1Sc1ccccc1C(=O)NCc1ccccc1,3.0,-44.7*,11.2,4.5,6.6,-10.2%
COc1ccc(CNC(=O)c2oc3c(c2C)-c2nn(Cc4ccccc4Cl)cc2CC3)cc1,1.7,-11.2,-0.1,-6.0,/,/
N#CN=CN1CC=C(c2ccc(Cl)cc2)CC1,/,/,/,2.7,3.3,/
CN(C)c1ccc(CNC(=O)C2CCCN(S(=O)(=O)c3ccc4c(ccn4C)c3)C2)cc1 (centres undefined),3.0,-11.1,0.7,4.4,/,/
NC(=O)Cc1ccc(OCc2nn[nH]n2)cc1,/,/,/,1.4,31.3,/
Cc1ccc(-c2cnc(C(O)c3c(C)cccc3C)[nH]2)cc1 (centres undefined),/,/,/,-11.8,-54.7*,/
COc1ccc(CNC(=O)CSCc2cnn(-c3ccccc3)c2-n2cccc2)cc1OC,43.3*,-33.6*,-4.1,10.0,/,/
Cc1cccc(CS(=O)(=O)c2ncc(Cl)c(C(=O)Nc3nnc(C(C)C)s3)n2)c1,5.2,-7.0,4.2,-20.5,-61.6*,15.5%
Cn1c2cc(Br)sc2c2cnn(Cc3c(F)cccc3Cl)c(=O)c21,-0.3,-93.6*,-0.5,/,/,?
Cc1cc(S(=O)(=O)Nc2cc3c(cc2NCc2ccccc2)n(C)c(=O)n3C)ccc1F,0.5,5.8,-1.1,-4.5,/,/
Cc1ccc(/C=C/C(=O)Nc2nn[nH]n2)o1,3.2,-1.2,-2.5,1.3,0.0,0.3%
Cc1ccc(C)n1-c1nnc(N2CCCC(C(=O)NCc3cccc(Cl)c3)C2)s1 (centres undefined),-2.2,5.0,-1.1,-3.9,/,/
CS(=O)(=O)c1ncc(Cl)c(C(=O)N(Cc2ccc(Cl)cc2)Cc2ccco2)n1,0.5,-63.1*,-3.3,-29.4,/,/
OC(c1ccc(F)cc1)c1nc(-c2ccc(Cl)cc2)cs1 (centres undefined),/,/,/,-3.5,-29.6,/
Cc1n[nH]c2ccc([N+](=O)[O-])cc2c1=O,/,/,/,1.8,-24.1,/
CNS(=O)(=O)c1cn(CC(=O)Nc2cccc(OC)c2)cc1S(=O)(=O)NC,3.9,10.6,-2.5,0.5,/,?
CCn1c(=O)sc2cc(NS(=O)(=O)c3ccc(C)cc3)ccc21,13.0,0.1,-4.0,3.9,/,/
SMILES,D1 ag,D1 antag,D1 PAM,D3 ag,D3 antag,BCR signal inh
Cc1ccc(NC(=O)C(C)Sc2nc3c(c(=O)[nH]2)CCCC3)cc1Cl (centres undefined),-0.7,-2.1,2.0,-1.0,/,/
CCOc1ccccc1NC(=O)CSc1nc2c(oc3ccccc32)c(=O)n1C(C)C,2.2,13.7,-4.7,4.0,/,/
CCCNC(=O)C1Cc2cc(S(=O)(=O)N3CCCCCC3)ccc2N1C(C)=O (centres undefined),-2.3,-10.0,4.0,5.0,/,/
CCOC(=O)c1ccc(NC(=O)c2c(O)c3ccccc3n(C)c2=O)cc1,-0.8,-72.9*,-4.1,/,/,?
CCCCNC(=O)CSc1nc2ccccc2nc1Cc1ccccc1,2.6,-3.1,2.9,-3.8,/,/
O=C(NCCCn1ccnc1)c1cn(-c2ccccc2)nc1-c1ccccc1,0.6,-83.4*,-8.2,-3.9,-21.9,/
CCOC(=O)c1cn[nH]c1NC(=S)Nc1ccc(OC)cc1,9.8,-39.4*,1.1,1.4,-5.6,13.9%
S=C(Nc1cccc(Cl)c1)NC1CCCCC1,22.2,-33.9*,-2.1,-1.1,35.9,?
CCOc1ccc(CCN2C(=O)C(=O)N([C@@H](Cc3ccc(O)cc3)CN3CCC[C@@H]3CN3C(=O)C(=O)NC[C@@H]3Cc3ccccc3)C[C@@H]2Cc2ccccc2)cc1,/,/,/,-18.9,-0.2,/
COc1cc(C2c3c(oc4ccccc4c3=O)C(=O)N2c2ccccn2)cc(OC)c1OC (centres undefined),-0.7,-0.3,-4.3,-2.1,/,/
COc1ccc(NC(=O)c2ccc3c(c2)N(Cc2cccc(Cl)c2)C(=O)c2ccccc2S3(=O)=O)cc1Cl,6.1,-10.4,-1.6,0.3,/,/
CCC(=O)OCCNc1cc(Sc2nccn2C)c2nonc2c1[N+](=O)[O-],-1.3,-8.4,-4.5,-16.5,-101.5*,?
CCCOc1ccc(CSc2ncn[nH]2)cc1,1.9,-18.8,-1.5,-11.1,-81.8*,?
CCc1ccccc1NC(=O)C(=O)NCCCN1CCOCC1,1.8,0.6,-1.7,6.8,/,/
CC(=O)Oc1ccccc1-n1c(C)nc(=O)c(-c2ccccc2)c1C,1.5,-38.9*,-6.3,-7.6,-3.9,-11.6%
CCOc1ccccc1NC(=O)c1nnn(CC(=O)Nc2ccc(OC)c(OC)c2)c1N,-1.4,0.8,2.0,-8.3,/,/
COc1ccccc1CNS(=O)(=O)CCNCCc1ccccc1,/,/,/,-33.9,-73.5*,/
CC1(C(=O)NS(=O)(=O)c2ccc(Cl)s2)CCN1C(=O)C1(c2ccc(Cl)cc2)CC1 (centres undefined),/,/,/,1.1,-10.2,/
COc1ccc2[nH]c3c(=O)n(CCCCC(=O)NCCN4CCCC4)c(=S)[nH]c3c2c1,1.8,-3.7,-6.8,-32.9,-95.6*,?
CSc1nc(Nc2ccc(C)cc2)c(C#N)c(-c2ccccc2)n1,-0.8,-1.9,1.1,-8.4,/,/
CCS(=O)(=O)Nc1cccc(C2=NN(C(C)=O)C(c3cccs3)C2)c1 (centres undefined),2.7,-47.0*,-2.8,-2.0,-0.4,-12.1%

# Screening results (PubChem BioAssay)
